Reference: PMC7862700, “An all-to-all approach to the identification of sequence-specific readers for epigenetic DNA modifications on cytosine”

Legend:
Experiment in all cases: DAPPL (digital affinity profiling via proximity ligation, sequencing); 10 mM Tris-HCl pH 7.5, 50 mM NaCl, 1 mM DTT, 4% glycerol, room temperature, 30 min; GST-TFs on glutathione beads, 16-mer random dsDNA library, 0.1% formaldehyde crosslink after washing; high values mean tight binding
[1] = molecular target: T1, FEV (Homo sapiens, UniProt Q99581 1-238); details: protein: recombinant; tags: N-terminal GST; dsDNA, one strand shown
T1 sequence: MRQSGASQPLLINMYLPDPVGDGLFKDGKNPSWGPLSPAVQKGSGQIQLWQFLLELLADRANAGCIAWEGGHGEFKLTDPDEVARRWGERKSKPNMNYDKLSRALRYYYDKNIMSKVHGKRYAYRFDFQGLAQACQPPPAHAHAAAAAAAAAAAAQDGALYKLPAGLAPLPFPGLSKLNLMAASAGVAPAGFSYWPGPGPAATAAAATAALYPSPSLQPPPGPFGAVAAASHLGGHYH
How it was run: (§1)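 After expression in yeast as GST fusions, human transcription factors were bound to glutathione beads, DNA-barcoded and mixed with a tag-only sample. The pools were incubated with 200 nmole of a 16-mer random double-stranded DNA library in Tris/NaCl/DTT/glycerol buffer (30 min, room temperature), washed and crosslinked with 0.1% formaldehyde. Proximity ligation with BsaI/T4 ligase ran for 1 h at 37 °C, before PCR amplification and sequencing on an Illumina NextSeq500. Binding signal is a hexamer's read frequency for a factor divided by its frequency for the tag-only sample.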

[2] = molecular target: ETV5 (Homo sapiens, UniProt P41161 1-510); details: protein: recombinant; tags: N-terminal GST; dsDNA, one strand shown
How it was run: as §1

[3] = molecular target: HSF1 (Homo sapiens, UniProt Q00613 1-529); details: protein: recombinant; tags: N-terminal GST; chain copies: 3; dsDNA, one strand shown
How it was run: as §1

[4] = molecular target: T2, SPIC (Homo sapiens, UniProt Q8N5J4 1-248); details: protein: recombinant; tags: N-terminal GST; dsDNA, one strand shown
T2 sequence: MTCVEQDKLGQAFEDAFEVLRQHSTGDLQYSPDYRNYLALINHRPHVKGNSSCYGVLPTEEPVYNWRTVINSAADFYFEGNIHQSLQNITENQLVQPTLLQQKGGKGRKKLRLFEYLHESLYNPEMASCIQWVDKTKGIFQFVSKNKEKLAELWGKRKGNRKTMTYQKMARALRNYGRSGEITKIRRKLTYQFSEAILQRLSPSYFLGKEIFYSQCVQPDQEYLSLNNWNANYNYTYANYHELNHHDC
How it was run: as §1

[5] = molecular target: ELF4 (Homo sapiens, UniProt Q99607 1-663); details: protein: recombinant; tags: N-terminal GST; dsDNA, one strand shown
How it was run: as §1

[6] = molecular target: T3, ELK4 (Homo sapiens, UniProt P28324-2 1-405); details: protein: recombinant; tags: N-terminal GST; dsDNA, one strand shown
T3 sequence: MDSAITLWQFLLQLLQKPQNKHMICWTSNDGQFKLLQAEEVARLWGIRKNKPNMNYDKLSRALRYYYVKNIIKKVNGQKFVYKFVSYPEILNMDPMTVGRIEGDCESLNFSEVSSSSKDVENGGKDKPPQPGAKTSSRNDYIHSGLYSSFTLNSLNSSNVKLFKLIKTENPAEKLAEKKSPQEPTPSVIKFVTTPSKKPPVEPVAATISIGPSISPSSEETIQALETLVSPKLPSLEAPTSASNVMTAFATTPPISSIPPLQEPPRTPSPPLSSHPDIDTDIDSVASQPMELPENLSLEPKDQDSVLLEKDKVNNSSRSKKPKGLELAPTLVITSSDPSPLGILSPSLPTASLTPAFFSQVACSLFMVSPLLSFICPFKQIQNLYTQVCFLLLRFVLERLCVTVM
How it was run: as §1

[7] = molecular target: T4, ETV2 (Homo sapiens, UniProt O00321 1-342); details: protein: recombinant; tags: N-terminal GST; dsDNA, one strand shown
T4 sequence: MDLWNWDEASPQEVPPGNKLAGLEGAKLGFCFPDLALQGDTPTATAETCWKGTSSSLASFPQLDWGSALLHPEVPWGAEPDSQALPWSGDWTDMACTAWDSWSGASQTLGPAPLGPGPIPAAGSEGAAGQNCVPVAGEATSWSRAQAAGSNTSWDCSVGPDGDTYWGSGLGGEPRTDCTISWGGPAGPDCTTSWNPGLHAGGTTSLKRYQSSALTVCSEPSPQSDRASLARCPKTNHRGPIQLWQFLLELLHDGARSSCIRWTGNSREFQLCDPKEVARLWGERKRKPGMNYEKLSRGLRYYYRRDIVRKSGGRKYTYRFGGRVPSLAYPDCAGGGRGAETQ
How it was run: as §1

[8] = molecular target: T5, ELF3 (Homo sapiens, UniProt P78545 1-371); details: protein: recombinant; tags: N-terminal GST; dsDNA, one strand shown
T5 sequence: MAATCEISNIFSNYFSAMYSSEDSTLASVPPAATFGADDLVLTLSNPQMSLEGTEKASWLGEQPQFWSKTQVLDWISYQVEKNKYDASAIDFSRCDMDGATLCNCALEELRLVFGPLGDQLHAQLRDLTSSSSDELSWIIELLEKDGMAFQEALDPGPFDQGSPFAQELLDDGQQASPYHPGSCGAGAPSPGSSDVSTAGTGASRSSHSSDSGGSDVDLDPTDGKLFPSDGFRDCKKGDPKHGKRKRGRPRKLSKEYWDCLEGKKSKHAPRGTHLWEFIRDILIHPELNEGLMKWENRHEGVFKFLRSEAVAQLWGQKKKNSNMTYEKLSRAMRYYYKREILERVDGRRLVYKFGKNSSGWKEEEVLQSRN
How it was run: as §1

[9] = molecular target: CRX (Homo sapiens, UniProt O43186 1-299); details: protein: recombinant; tags: N-terminal GST; dsDNA, one strand shown
How it was run: as §1

[10] = molecular target: ETV1 (Homo sapiens, UniProt P50549 1-477); details: protein: recombinant; tags: N-terminal GST; dsDNA, one strand shown
How it was run: as §1

Sequence of ELF4 (Q99607 whole entry): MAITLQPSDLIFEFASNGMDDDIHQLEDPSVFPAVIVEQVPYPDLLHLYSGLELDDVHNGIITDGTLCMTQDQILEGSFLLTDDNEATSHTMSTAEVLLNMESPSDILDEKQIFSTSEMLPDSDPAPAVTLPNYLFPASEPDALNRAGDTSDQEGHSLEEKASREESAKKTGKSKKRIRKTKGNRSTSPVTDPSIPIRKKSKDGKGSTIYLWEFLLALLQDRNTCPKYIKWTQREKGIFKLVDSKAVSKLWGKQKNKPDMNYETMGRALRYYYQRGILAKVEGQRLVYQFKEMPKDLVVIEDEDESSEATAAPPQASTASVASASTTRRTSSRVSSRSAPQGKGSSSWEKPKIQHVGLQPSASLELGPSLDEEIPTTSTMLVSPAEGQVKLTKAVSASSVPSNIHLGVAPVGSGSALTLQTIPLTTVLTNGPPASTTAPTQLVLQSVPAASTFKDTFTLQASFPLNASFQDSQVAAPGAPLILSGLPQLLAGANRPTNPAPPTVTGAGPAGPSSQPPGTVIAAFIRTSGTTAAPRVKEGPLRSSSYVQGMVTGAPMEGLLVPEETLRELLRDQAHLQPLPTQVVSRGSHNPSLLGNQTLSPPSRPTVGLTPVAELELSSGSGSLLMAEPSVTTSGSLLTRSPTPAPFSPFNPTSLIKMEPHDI
Sequence of CRX (O43186 whole entry): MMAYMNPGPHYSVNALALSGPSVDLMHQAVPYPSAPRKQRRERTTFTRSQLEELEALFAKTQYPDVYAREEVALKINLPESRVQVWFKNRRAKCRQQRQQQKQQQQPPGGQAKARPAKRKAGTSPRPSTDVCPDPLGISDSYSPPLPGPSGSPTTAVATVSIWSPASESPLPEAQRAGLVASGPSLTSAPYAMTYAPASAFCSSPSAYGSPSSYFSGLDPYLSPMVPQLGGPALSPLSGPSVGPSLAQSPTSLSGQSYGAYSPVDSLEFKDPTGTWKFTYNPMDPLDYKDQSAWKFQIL
Sequence of HSF1 (Q00613 whole entry): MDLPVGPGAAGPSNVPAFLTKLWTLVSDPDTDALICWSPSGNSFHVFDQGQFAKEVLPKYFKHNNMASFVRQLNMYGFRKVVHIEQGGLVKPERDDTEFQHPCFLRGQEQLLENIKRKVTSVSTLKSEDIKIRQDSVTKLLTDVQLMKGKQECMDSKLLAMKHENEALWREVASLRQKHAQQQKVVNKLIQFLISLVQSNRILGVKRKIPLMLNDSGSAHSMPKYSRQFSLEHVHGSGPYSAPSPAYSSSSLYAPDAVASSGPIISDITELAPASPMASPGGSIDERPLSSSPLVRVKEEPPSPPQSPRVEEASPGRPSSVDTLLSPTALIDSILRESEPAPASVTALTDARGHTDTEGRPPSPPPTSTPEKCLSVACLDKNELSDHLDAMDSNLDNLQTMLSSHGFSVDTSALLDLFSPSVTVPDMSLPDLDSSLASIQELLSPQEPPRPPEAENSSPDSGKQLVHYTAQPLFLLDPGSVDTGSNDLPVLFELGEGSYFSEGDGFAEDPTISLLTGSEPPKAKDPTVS
Sequence of ETV1 (P50549 whole entry): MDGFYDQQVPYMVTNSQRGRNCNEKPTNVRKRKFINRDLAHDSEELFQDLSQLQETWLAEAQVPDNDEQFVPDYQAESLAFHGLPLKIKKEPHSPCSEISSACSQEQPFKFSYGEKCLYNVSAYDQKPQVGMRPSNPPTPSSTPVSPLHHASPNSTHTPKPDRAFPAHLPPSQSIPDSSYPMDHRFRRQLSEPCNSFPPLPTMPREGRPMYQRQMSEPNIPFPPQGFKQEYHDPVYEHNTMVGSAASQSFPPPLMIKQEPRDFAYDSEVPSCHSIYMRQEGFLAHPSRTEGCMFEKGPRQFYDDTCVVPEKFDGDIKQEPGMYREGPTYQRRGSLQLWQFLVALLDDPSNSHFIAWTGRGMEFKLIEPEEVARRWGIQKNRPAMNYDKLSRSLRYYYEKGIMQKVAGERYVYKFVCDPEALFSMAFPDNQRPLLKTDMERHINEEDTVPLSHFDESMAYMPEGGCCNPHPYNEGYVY
Sequence of ETV5 (P41161 whole entry): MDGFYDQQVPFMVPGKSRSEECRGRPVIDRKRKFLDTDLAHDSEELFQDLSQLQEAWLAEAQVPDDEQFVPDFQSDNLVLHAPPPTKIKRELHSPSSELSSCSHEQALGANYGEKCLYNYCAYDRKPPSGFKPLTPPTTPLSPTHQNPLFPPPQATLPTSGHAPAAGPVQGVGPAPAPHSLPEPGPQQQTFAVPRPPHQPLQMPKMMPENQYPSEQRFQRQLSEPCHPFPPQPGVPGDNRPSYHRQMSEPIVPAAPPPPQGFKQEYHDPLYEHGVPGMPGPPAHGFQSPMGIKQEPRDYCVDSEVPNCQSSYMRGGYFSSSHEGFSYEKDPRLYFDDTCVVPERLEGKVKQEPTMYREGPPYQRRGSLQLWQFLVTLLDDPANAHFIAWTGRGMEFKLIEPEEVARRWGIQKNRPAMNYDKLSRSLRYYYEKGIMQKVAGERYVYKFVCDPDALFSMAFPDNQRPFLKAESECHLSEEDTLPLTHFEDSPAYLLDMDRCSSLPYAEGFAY

Sequence	binding signal [1]	binding signal [2]	binding signal [3]	binding signal [4]	binding signal [5]	binding signal [6]	binding signal [7]	binding signal [8]	binding signal [9]	binding signal [10]
TTATCT	1.24 fold enrichment (6-mer frequency, TF over GST control)	1.27 fold enrichment (6-mer frequency, TF over GST control)	2.24 fold enrichment (6-mer frequency, TF over GST control)	1.25 fold enrichment (6-mer frequency, TF over GST control)	1.25 fold enrichment (6-mer frequency, TF over GST control)	1.45 fold enrichment (6-mer frequency, TF over GST control)	1.2 fold enrichment (6-mer frequency, TF over GST control)	1.13 fold enrichment (6-mer frequency, TF over GST control)	3.25 fold enrichment (6-mer frequency, TF over GST control)	1.29 fold enrichment (6-mer frequency, TF over GST control)
TTTGTA	1.52 fold enrichment (6-mer frequency, TF over GST control)	1.64 fold enrichment (6-mer frequency, TF over GST control)	1.65 fold enrichment (6-mer frequency, TF over GST control)	1.57 fold enrichment (6-mer frequency, TF over GST control)	1.58 fold enrichment (6-mer frequency, TF over GST control)	1.75 fold enrichment (6-mer frequency, TF over GST control)	1.53 fold enrichment (6-mer frequency, TF over GST control)	1.61 fold enrichment (6-mer frequency, TF over GST control)	1.89 fold enrichment (6-mer frequency, TF over GST control)	1.51 fold enrichment (6-mer frequency, TF over GST control)
TAAAAC	1.22 fold enrichment (6-mer frequency, TF over GST control)	1.18 fold enrichment (6-mer frequency, TF over GST control)	1.32 fold enrichment (6-mer frequency, TF over GST control)	1.29 fold enrichment (6-mer frequency, TF over GST control)	1.16 fold enrichment (6-mer frequency, TF over GST control)	1.15 fold enrichment (6-mer frequency, TF over GST control)	1.17 fold enrichment (6-mer frequency, TF over GST control)	1.14 fold enrichment (6-mer frequency, TF over GST control)	1.66 fold enrichment (6-mer frequency, TF over GST control)	1.18 fold enrichment (6-mer frequency, TF over GST control)
ATTCCG	1.79 fold enrichment (6-mer frequency, TF over GST control)	1.97 fold enrichment (6-mer frequency, TF over GST control)	1.52 fold enrichment (6-mer frequency, TF over GST control)	1.82 fold enrichment (6-mer frequency, TF over GST control)	1.61 fold enrichment (6-mer frequency, TF over GST control)	1.54 fold enrichment (6-mer frequency, TF over GST control)	1.79 fold enrichment (6-mer frequency, TF over GST control)	1.78 fold enrichment (6-mer frequency, TF over GST control)	1.27 fold enrichment (6-mer frequency, TF over GST control)	1.81 fold enrichment (6-mer frequency, TF over GST control)
CTCCCC	1.4 fold enrichment (6-mer frequency, TF over GST control)	1.39 fold enrichment (6-mer frequency, TF over GST control)	1.14 fold enrichment (6-mer frequency, TF over GST control)	1.28 fold enrichment (6-mer frequency, TF over GST control)	1.42 fold enrichment (6-mer frequency, TF over GST control)	1.38 fold enrichment (6-mer frequency, TF over GST control)	1.63 fold enrichment (6-mer frequency, TF over GST control)	1.25 fold enrichment (6-mer frequency, TF over GST control)	1.19 fold enrichment (6-mer frequency, TF over GST control)	1.46 fold enrichment (6-mer frequency, TF over GST control)
TTCCCG	1.85 fold enrichment (6-mer frequency, TF over GST control)	2.08 fold enrichment (6-mer frequency, TF over GST control)	2.46 fold enrichment (6-mer frequency, TF over GST control)	1.91 fold enrichment (6-mer frequency, TF over GST control)	1.73 fold enrichment (6-mer frequency, TF over GST control)	1.69 fold enrichment (6-mer frequency, TF over GST control)	1.87 fold enrichment (6-mer frequency, TF over GST control)	1.64 fold enrichment (6-mer frequency, TF over GST control)	1.7 fold enrichment (6-mer frequency, TF over GST control)	1.88 fold enrichment (6-mer frequency, TF over GST control)
CCACTT	2.3 fold enrichment (6-mer frequency, TF over GST control)	1.99 fold enrichment (6-mer frequency, TF over GST control)	1.25 fold enrichment (6-mer frequency, TF over GST control)	1.63 fold enrichment (6-mer frequency, TF over GST control)	1.98 fold enrichment (6-mer frequency, TF over GST control)	1.77 fold enrichment (6-mer frequency, TF over GST control)	1.91 fold enrichment (6-mer frequency, TF over GST control)	1.59 fold enrichment (6-mer frequency, TF over GST control)	1.36 fold enrichment (6-mer frequency, TF over GST control)	1.95 fold enrichment (6-mer frequency, TF over GST control)
